In PubChem BioAssay AID1347417 (National Center for Advancing Translational Sciences (NCATS), 2020) one finds Potency data, which are given here for 63 compounds.

About 5,300 (4.4%) of roughly 120,000 compounds were called active. A call without a number means that no potency is given here. Roughly 22% stayed inconclusive and do not appear here. The call rests on the fitted dose curve; in most records, active means well fitted inhibition curve with a large enough effect; inconclusive means small, poorly fitted or top-dose-only effect; inactive means no such curve, though single readings can be large or run the other way. For the sample, actives were picked, then their nearest neighbours and some compounds at random.
Potency means the concentration at half of the fitted maximal effect.

The nature of this experiment: qHTS Primary assay for Inhibitors of Plasmodium falciparum Dd2 growth in vitro. Further: nearly all actives have a fitted effect of over 65% in size. Particulars: P. falciparum Dd2 growth, SYBR Green, 72 h; series mostly up to 28.9 µM. A digest of the protocol: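 Readout: SYBR Green fluorescence, 485 nm excitation, 535 nm emission, after ~16 h lysis at 37C. Before that, Dd2-infected red cells (2.5% hematocrit) grew 72 h with compound, 29 uM top final concentration.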
For orientation: qHTS replaces the single test concentration by a dilution series.
Consider `COc1ccc(-c2nn3c(-c4ccc(OC)cc4)nnc3c3ccccc23)cc1`, for which the Potency result was “inactive”.

`O=C(NCc1ccccc1)c1cnc2n1CCN(Cc1c[nH]c3ccccc13)CC2`: the Potency entry was “inactive”.

For the compound `O=C(O)COc1ccccc1CN1CC[C@H]2NCCC[C@]2(C(=O)O)C1`, the Potency entry was “inactive”.

Consider `CC(C)c1nccn1CCCNc1nc(-c2ccncc2)nc2c1cnn2C`, for which the Potency was 12.6 µM (active).

Take `COCCN1C(=O)c2cccn2CC1CNS(=O)(=O)c1c(C)noc1C` (stereo not drawn): the Potency entry was “inactive”.

Turning to `COc1ccc(C(C(=O)O)N2CCCN(c3ccc(F)cc3)CC2)cc1F` (stereo not drawn), the Potency result was “inactive”.

As to `CC1CCCN(Cc2c(O)ccc3c(=O)c(Oc4ccc(C(C)(C)C)cc4)c(C(F)(F)F)oc23)C1` (stereo not drawn), the Potency was 0.316 µM (active).

For the compound `CCc1cccc(NC(=O)c2cnc(N3CCOCC3)c3ccccc23)c1`, the Potency entry was “inactive”.

For `CC(C)CN1CCN(C2CCOC3(CCN(S(=O)(=O)c4cccs4)CC3)C2)CC1` (stereo not drawn), the Potency result was “inactive”.

Regarding `Cc1ccc(C(=O)N2CCc3cc(CNC(=O)c4ccc(Br)cc4)ccc32)cc1`, the Potency result is “inactive”.

In the case of `CN(CCCn1cccn1)C(=O)C1CCN(C(=O)C2CCCC2)CC1`, the Potency result was “inactive”.

`CC(=O)Nc1cccc(NC(=O)C2CC(=O)N(c3n[nH]c4ccccc34)C2)c1` (stereo not drawn): the Potency entry was “inactive”.

Turning to `CCOC(=O)c1[nH]ncc1CN1CCCC(Cc2ccc(F)cc2F)(C(=O)OCC)C1` (stereo not drawn), the Potency entry is “inactive”.

As for `O=C1CSC2(CCN(S(=O)(=O)c3ccc(F)cc3)CC2)N1Cc1ccco1`, the Potency entry was “inactive”.

Turning to `O=C(Cn1ccn2nc(-c3ccccc3)c(CO)c2c1=O)Nc1ccc2c(c1)CCC2`, the Potency entry was “inactive”.

With `C#CCOc1ccc(C2CC(=O)Nc3c2c(C)nn3-c2nc(C)cc(C)n2)cc1` (stereo not drawn), the Potency entry was “inactive”.

For `O=C(N1CCCCCC1CN1CCOCC1)C1(c2ccccc2)CC1` (stereo not drawn), the Potency is 10 µM (active).

As for `O=C1CCC2(CCN(Cc3ccc4[nH]ccc4c3)CC2)CN1CCc1ccccc1`, the Potency was 7.08 µM (active).

For `CC(=O)c1cc(CN2CCn3nc(C(O)c4ccnn4C)cc3C2)cs1` (stereo not drawn), the Potency entry was “inactive”.

For the compound `CC(C)N1CC[C@@H]2[C@H]1C(=O)NC[C@H](CCC(=O)NCc1ccccc1)N2C`, the Potency entry is “inactive”.

Regarding `COc1ccccc1-c1cc(-c2cn[nH]c2)c2cncn2c1`, the Potency is 12.6 µM (active).

Turning to `Cc1ccccc1CSc1nc(-c2ccccc2)nc2c1Cc1c(CO)cnc(C)c1O2`, the Potency is 3.98 µM (active).

For the compound `CN(Cc1nc2ccsc2c(=O)[nH]1)C(=O)C1NCCc2[nH]cnc21` (stereo not drawn), the Potency entry was “inactive”.

Turning to `COc1ccc(-c2cc(-c3cccc4[nH]ncc34)cn3cncc23)cn1`, the Potency is 3.98 µM (active).

Take `OC1(CN2CCC(CCn3cccn3)CC2)CNCCOC1` (stereo not drawn): the Potency entry is “inactive”.

Consider `CCCNC(=O)C(NC(=O)c1ccc(OC)cc1)C1CCN(C(=O)c2ccc3c(c2)OCO3)CC1` (stereo not drawn), for which the Potency result is “inactive”.

For the compound `O=C(Cn1nc(-c2ccccc2)n(CCc2ccccc2)c1=O)NC1CC1`, the Potency result was “inactive”.

Turning to `COc1ccccc1N1CCN(c2ncnc3onc(-c4ccc(F)cc4)c23)CC1`, the Potency result is “inactive”.

For `Fc1ccc(CN2CC[C@H](c3nnc(-c4ccccc4F)o3)C2)cc1`, the Potency result is “inactive”.

Regarding `O=C(C1CCCC1)N1Cc2ccccc2CC2(CCCCN2CC2CCNCC2)C1` (stereo not drawn), the Potency is 5.01 µM (active).

On to `Cc1nc(N2CCOCC2)c2c(C(=O)NCc3cccc(Cl)c3)c(C)oc2n1`, for which the Potency entry is “inactive”.

For `CC(C)CCN1CCC2(C1)C(=NC1CCCCC1)NC(=O)N2c1cc(F)cc(F)c1` (stereo not drawn), the Potency was 8.91 µM (active).

Regarding `Cc1cc(C)n(-c2cccc(CN(C)Cc3nc(-c4ccccn4)no3)c2)n1`, the Potency entry was “inactive”.

Regarding `CCCC(c1cccs1)n1cc(-c2cncnc2)nn1` (stereo not drawn), the Potency result was “inactive”.

On to `CCC(CC)C(=O)NC[C@H]1O[C@H](Cc2cc(-c3ccc(F)cc3)on2)CC[C@@H]1O`, for which the Potency result is “inactive”.

Take `COCc1cc(C[C@@H]2CC[C@H](O)[C@@H](CN(C)C)O2)no1`: the Potency result is “inactive”.

On to `CCc1ccc(NC(=O)c2cnc3c(-c4ccccc4)c(C)nn3c2C)cc1`, for which the Potency entry was “inactive”.

Take `O=C(c1cccc(OC2CN(Cc3nccs3)C2)c1)N1CCOCC1`: the Potency was 2.51 µM (active).

As for `O=C(NCCc1ccc(Cl)cc1)c1ccc2nccn2c1`, the Potency result is “inactive”.

Regarding `COc1ccc(O[C@H]2COCCN(S(=O)(=O)c3c(C)noc3C)C2)cc1`, the Potency result is “inactive”.

As for `Cc1nnc(N2CCCC(C(=O)NCCN(C)C)C2)c2nn(-c3ccccc3)c(C)c12` (stereo not drawn), the Potency result is “inactive”.

Consider `COc1ccc(-c2ccccc2CN)cc1`, for which the Potency was 7.94 µM (active).

`COc1ccc2nc(C[C@@H]3C[C@@H](C(C)C)[C@H](CNC(=O)CC(C)(C)CC(=O)O)C=C3C)[nH]c2c1`: the Potency entry is “inactive”.

For the compound `O=C1NCCOCCCN(C(=O)NCCc2ccccc2)[C@H]2CCC[C@@H]12`, the Potency result is “inactive”.

Turning to `CC(=O)N1CCN(Cc2ccc(C(F)(F)F)c(F)c2)CC(O)C1` (stereo not drawn), the Potency result was “inactive”.

As to `CCn1cc(-c2ccc(OC)cc2)cc1C(=O)N1CCC(C)CC1`, the Potency result is “inactive”.

Take `c1cncc(-c2cnc([C@@H]3COCCN3Cc3cnc4ccccc4c3)[nH]2)c1`: the Potency entry was “inactive”.

With `CN1C(=O)CS(=O)C12CCN(S(=O)(=O)c1ccc(F)cc1)CC2` (stereo not drawn), the Potency result is “inactive”.

Consider `O=C(NCCC1CCN(C(=O)Nc2ccccc2F)CC1)c1ccccc1`, for which the Potency result was “inactive”.

For `Fc1ccc(CNC2(Cc3cc(-c4ccc(F)cc4)on3)COC2)cc1`, the Potency result is “inactive”.

As to `N#Cc1ccccc1NC(=O)c1cc2n(n1)CC(c1ccc(Br)cc1)OC2` (stereo not drawn), the Potency result was “inactive”.

On to `O=C(c1ccccn1)N1C[C@@H]2OCC(=O)N(CC3CC3)[C@@H]2C1`, for which the Potency entry is “inactive”.

With `O=C(CCc1cc(Cl)no1)N1CCCC(c2nc(C3CCOCC3)no2)C1` (stereo not drawn), the Potency entry was “inactive”.

`COc1ccccc1Nc1c2c(nc3ccc(NC(=O)/C=C/c4cc(OC)c(OC)c(OC)c4)cc13)CCCC2`: the Potency is 3.98 µM (active).

`CC(C)c1ccc(NC(=O)c2ccc3c(O)c(S(=O)(=O)c4ccccc4)c(=O)[nH]c3c2)cc1`: the Potency was 11.2 µM (active).

On to `Cc1ccc(NC(=O)C(=O)NCC(c2cccnc2)N2CCOCC2)cc1` (stereo not drawn), for which the Potency result is “inactive”.

`Cc1ccc(C(=O)Nc2ccc3[nH]c(=O)c(=O)[nH]c3c2)cc1`: the Potency result is “inactive”.

Consider `Cc1cc(CNC(=O)C2CCCN(C3CCN(CCc4ccccc4)CC3)C2)on1` (stereo not drawn), for which the Potency result is “inactive”.

With `CC(C)(C)OC(=O)N1CCC(c2c(C(=O)N3CCN(c4cccc(Cl)c4)CC3)cnn2-c2cccc(Cl)c2)CC1`, the Potency is 7.08 µM (active).

With `Cc1ccc(NC(=O)N2CC3CC(C2)[C@H]2CCCC(=O)N2C3)cc1F` (stereo partly drawn), the Potency entry is “inactive”.

As to `Cc1ccc(-n2c(C3CCN(C(=O)c4ccccc4C(F)(F)F)CC3)n[nH]c2=O)cc1`, the Potency entry is “inactive”.

Take `COc1nc2nc(CC3CC3)n(C)c2cc1-c1ccc(CO)cc1`: the Potency entry is “inactive”.

As for `O=C(Cn1cc(SCc2cccc(Cl)c2)c2ccccc21)N1CCCCC1`, the Potency result was “inactive”.
